Measured values taken from PubChem BioAssay (NCI).
This is part of a sample that, as a whole, favours compounds with a hit. Of some 79,000 tested, about 15% had one in any assay. A number with no mark means an inactive call. Active and inactive are the calls of the source. Cut-off read from the data, not from the text of the source: active = growth inhibition above about 70%; inactive = the rest.

Assay: NCI Yeast Anticancer Drug Screen. Data for the wt1 strain (AID 149);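 note: 0% = growth of vehicle-treated wt1 cultures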
Details: S. cerevisiae wt1 strain (SPY 50644) growth inhibition, stronger effect = higher value
Method: Growth inhibition of yeast strains with defined genetic alterations is measured as a screen for potential anti-cancer activity. Selected strains with alterations in DNA damage repair or cell cycle control were exposed to compounds and growth inhibition was measured relative to vehicle treated controls. The strain used in this assay is wt1

| Structure (SMILES) | growth inhibition (at 1.2 µM) [%] | growth inhibition (at 3.7 µM) [%] | growth inhibition (at 11.0 µM) [%] | growth inhibition (at 33.0 µM) [%] | growth inhibition (at 100.0 µM) |
| --- | --- | --- | --- | --- | --- |
| COc1ccc(SCc2cc(OC)ccc2OC)cc1 | -4 | -4 | -5 | -6 | -1% |
| O=C(NC(=S)Nc1ccccn1)c1ccccc1 | -26 | -36 | -32 | -19 | -24% |
| Cc1cc(N=C2C=CC(=[N+](C)C)C=C2)c(N)cc1N | 12 | 15 | 23 | 52 | 75% (active) |
| COc1ccc(N=N/C(=N\NC(=O)c2cc(Br)ccc2O)c2ccc(N(CCC#N)CCC#N)cc2OC)cc1 | 15 | 17 | 9 | 5 | 51% |
| COc1cc(/C=C/c2sc3ccccc3[n+]2C)ccc1N(C)C | 0 | -1 | -1 | 30 | 97% (active) |
| C=Cc1cnc([N+](=O)[O-])n1C | 13 | 21 | 19 | 39 | 85% (active) |
| CC[C@@]1(OC(=O)CCC(=O)O)C(=O)OCc2c1cc1n(c2=O)Cc2cc3ccccc3nc2-1 | 4 | -2 | 7 | 57 | 90% (active) |
| CCCCC(CC)C(=O)Oc1ccc(C(=O)c2ccccc2)c(O)c1 (stereo not given) | -13 | -17 | -15 | 37 | 98% (active) |
